Records with an inconclusive call do not appear. Calls of active or inactive are those of the source. Rule for the calls: active = hit-call score of the fitted dose curve at least 0.9, where 1 is the maximum; inconclusive = response in the unintended direction; inactive = score below 0.9.
Each molecule was assayed against Luciferin 4-monooxygenase (Photinus pyralis) (UniProt P08659) (assay: CCTE_Simmons_QuantiLum_inhib_2: CCTE's Firefly Luciferase Inhibition Assay, Simmons Lab (AID 2283767);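 for AC50: potency for inhibitors that lower luciferase luminescence relative to DMSO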).
Luciferin 4-monooxygenase (Photinus pyralis), sequence (P08659 whole entry, looked up): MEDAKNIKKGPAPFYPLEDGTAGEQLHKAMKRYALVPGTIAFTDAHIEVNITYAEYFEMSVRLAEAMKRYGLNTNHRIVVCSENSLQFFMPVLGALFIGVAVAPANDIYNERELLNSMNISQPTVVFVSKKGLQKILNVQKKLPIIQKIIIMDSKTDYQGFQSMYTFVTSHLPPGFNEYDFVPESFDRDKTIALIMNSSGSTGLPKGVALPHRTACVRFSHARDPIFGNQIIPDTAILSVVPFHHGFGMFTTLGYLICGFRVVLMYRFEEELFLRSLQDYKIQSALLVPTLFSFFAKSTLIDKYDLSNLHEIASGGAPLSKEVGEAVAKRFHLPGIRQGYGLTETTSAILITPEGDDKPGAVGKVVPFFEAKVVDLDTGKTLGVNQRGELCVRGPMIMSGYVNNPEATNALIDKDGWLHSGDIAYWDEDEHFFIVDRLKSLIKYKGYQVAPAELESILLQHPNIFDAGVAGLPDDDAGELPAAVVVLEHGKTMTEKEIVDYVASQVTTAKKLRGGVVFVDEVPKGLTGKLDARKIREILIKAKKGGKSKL
Procedure: CCTE_Simmons_QuantiLum_inhib_2 is a biochemical, single-readout assay that uses purified luciferase enzyme in a cell-free assay.Measurements were taken 0.5 hour after chemical dosing in a 384-well plate.CCTE_Simmons_QuantiLum_inhib_2 is the assay component measured from the CCTE_Simmons_QuantiLum_inhib_2 assay. It is designed to make measurements of enzyme activity, a form of enzyme reporter, as detected with bioluminescence signals by Luciferase-coupled Quantilum levels technology. This is a secondary assay to CCTE_Simmons_AUR_TPO to evaluate nonspecific enzyme inhibition.Data from the assay component CCTE_Simmons_QuantiLum_inhib_2 was analyzed at the endpoint, CCTE_Simmons_QuantiLum_inhib_2, in the positive analysis fitting direction relative to DMSO as the negative control and baseline of activity. Using a type of enzyme reporter, measures of enzyme activity for loss-of-signal activity can be used to understand inhibition of firefly luciferase. This is an assay endpoint to indicate nonspecific protein inhibition for comparison to aeid 1508 for thyroperoxidase inhibition. To generalize the intended target to other relatable targets, this assay endpoint is annotated to the oxidoreductase intended target family, where the subfamily is monooxygenase.
Quanti-Lum recombinant luciferase (Promega; Madison, Wisconsin) was diluted to 76.9 ng/ml with 200mM potassium phosphate buffer supplemented with 1 mg/ml bovine serum albumin and 65ul (5ng recombinant luciferase) per well was dispensed into opaque, white 384-well plates (Greiner, BioExpress) using an automated liquid handler (BioTek MicroFlo) with a plastic 5 ul tubing cassette. Test compounds were administered using the HDRT as described earlier to achieve a 0.5% final DMSO concentration. Microplates were incubated at 37C in the dark for 30min to mimic the AUR-TPO assay conditions. Luciferase detection reagent (25 ul per well; 9.2 mM dithiothreitol, 75uM Coenzyme A, 147uM dATP, 150uM D-luciferin, 8.9 mM Tricine, 297uM (MgCO3)4.Mg(OH)2.5H20, 742uM MgSO4, 27.8uM EDTA, pH 7.8, final assay concentrations) was then added using a BMG Clariostar plate reader equipped with syringe injectors (BMG LabTech; GmbH). Plates were read using a kinetic luminescence protocol (top read) whereby each well was individually injected with luciferase detection reagent immediately prior to measurement. Three biological replicates of technical singles were run for every chemical concentration tested. A titrated range of LUCINH2 served as a positive control on each plate of the luciferase inhibition screening assay. Test chemicals were administered as a titrated series of 8 concentrations from 5 nM up to 87.5 uM [final] for 30 minutes prior to single endpoint detection. Dimethylsulfoxide [DMSO] was used as the vehicle control. Luciferase Inhibitor I [2-(5-(2-Methoxyphenyl)-1,2,4-oxadiazol-3-yl)pyridine] was used as the positive control and was administered as a titrated series of 8 concentrations from 1 nM up to 100 uM [final].
In the case of COc1ccc(C(=O)c2ccccc2O)c(O)c1, the outcome is reported as “inactive”.
In the case of CCCCC(CC)COC(=O)C=Cc1ccc(OC)cc1 (stereo not given), the outcome is reported as “inactive”.
In the case of Cc1cc(C)c(S(=O)(=O)O)cc1N=Nc1cc(S(=O)(=O)O)c2ccccc2c1O, the AC50 is reported as 2.98 µM (active).
Sc1nc2ccccc2s1 was tested, and the outcome was “inactive”.
For Oc1cccc2ccccc12, the AC50 was 29.9 µM (active).
In the case of Nc1ccc(S(=O)(=O)Nc2cnc3ccccc3n2)cc1, the outcome is reported as “inactive”.
For CCCCC(CC)COC(=O)CS (stereo not given), the outcome was “inactive”.
In the case of CCN(CC)CCNC(=O)c1c(C)[nH]c(/C=C2\C(=O)Nc3ccc(F)cc32)c1C, the outcome is reported as “inactive”.
For CN(C)c1ccc(C(c2ccccc2)c2ccc(N(C)C)cc2)cc1, the outcome was “inactive”.
With Cc1c(N(C)CS(=O)(=O)O)c(=O)n(-c2ccccc2)n1C the outcome was “inactive”.

From PubChem BioAssay (EPA / NIEHS)
